Assay results reported in the supplement of paper PMC11732987, “Enantioselective OTUD7B fragment discovery through chemoproteomics screening and high-throughput optimisation” (Communications Chemistry, 2025).

Columns and labels:
Experiment in all cases: log2 ratio of Biotin-Ahx-Ub-VS probe labelling (fragment/DMSO); higher = less target engagement (more negative = stronger competition), active = hit call of the paper (q ≤ 0.05, log2 ratio ≤ -1)
Conditions in all cases: compound concentration: 200 uM; treatment time: 3 h
USP9X = USP9X (UniProt Q93008)
In short: (§1)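 Using Biotin-Ahx-Ub-VS at 0.5 µM final for 1 h, DUBs were labelled in HEK293T lysate (495 µg per sample) that had first been treated in triplicate with fragment at 200 µM or vehicle for 3 h. NeutrAvidin enrichment, LysC and trypsin digestion and diaPASEF LC-MS/MS followed. Spectronaut label-free quantities were global-median-normalised. Values are average log2 fragment/vehicle ratios by unpaired t-test, using proteins with ≥2 unique peptides.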

UniProt O00487 = biological target: UniProt O00487
In short: as §1

UniProt O00507 = biological target: UniProt O00507
In short: as §1

UniProt P51784 = biological target: UniProt P51784
In short: as §1

UniProt Q5T2D3 = biological target: T1, UniProt Q5T2D3
T1 sequence (whole entry): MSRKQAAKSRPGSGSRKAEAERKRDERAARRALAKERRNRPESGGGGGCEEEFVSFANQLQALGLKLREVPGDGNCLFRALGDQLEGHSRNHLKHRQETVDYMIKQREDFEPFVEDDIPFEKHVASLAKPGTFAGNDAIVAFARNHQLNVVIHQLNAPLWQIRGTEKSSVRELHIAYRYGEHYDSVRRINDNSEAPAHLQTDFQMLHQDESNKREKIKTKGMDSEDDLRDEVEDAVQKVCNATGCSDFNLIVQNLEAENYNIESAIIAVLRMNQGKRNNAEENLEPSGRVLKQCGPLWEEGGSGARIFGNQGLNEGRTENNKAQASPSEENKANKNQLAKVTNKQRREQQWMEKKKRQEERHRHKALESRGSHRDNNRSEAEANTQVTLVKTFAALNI
In short: as §1

UniProt Q8TE49 = biological target: T2, UniProt Q8TE49
T2 sequence (whole entry): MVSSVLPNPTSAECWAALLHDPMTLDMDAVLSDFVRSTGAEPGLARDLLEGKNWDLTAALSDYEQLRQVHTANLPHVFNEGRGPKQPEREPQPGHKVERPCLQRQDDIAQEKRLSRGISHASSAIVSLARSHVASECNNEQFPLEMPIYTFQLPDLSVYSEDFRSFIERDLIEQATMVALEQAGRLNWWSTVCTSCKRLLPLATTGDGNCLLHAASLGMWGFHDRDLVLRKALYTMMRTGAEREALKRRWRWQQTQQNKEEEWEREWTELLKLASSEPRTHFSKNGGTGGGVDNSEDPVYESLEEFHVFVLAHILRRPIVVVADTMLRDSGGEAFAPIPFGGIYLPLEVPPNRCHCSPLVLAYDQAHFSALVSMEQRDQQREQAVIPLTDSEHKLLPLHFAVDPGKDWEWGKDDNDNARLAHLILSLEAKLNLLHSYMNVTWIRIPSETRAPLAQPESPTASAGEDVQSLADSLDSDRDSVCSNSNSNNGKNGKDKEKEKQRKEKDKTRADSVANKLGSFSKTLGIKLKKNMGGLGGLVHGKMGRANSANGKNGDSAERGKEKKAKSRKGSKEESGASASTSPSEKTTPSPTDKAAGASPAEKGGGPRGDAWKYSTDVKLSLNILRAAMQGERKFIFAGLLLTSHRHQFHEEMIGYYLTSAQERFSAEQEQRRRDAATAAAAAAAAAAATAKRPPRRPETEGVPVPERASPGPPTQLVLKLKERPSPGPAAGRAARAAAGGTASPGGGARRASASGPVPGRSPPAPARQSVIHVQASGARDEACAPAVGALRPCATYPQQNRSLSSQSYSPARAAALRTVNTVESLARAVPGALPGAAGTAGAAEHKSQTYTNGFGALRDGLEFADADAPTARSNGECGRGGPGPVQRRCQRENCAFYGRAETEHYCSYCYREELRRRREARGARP
In short: as §1

UniProt Q9P2H5 = biological target: T3, UniProt Q9P2H5
T3 sequence (whole entry): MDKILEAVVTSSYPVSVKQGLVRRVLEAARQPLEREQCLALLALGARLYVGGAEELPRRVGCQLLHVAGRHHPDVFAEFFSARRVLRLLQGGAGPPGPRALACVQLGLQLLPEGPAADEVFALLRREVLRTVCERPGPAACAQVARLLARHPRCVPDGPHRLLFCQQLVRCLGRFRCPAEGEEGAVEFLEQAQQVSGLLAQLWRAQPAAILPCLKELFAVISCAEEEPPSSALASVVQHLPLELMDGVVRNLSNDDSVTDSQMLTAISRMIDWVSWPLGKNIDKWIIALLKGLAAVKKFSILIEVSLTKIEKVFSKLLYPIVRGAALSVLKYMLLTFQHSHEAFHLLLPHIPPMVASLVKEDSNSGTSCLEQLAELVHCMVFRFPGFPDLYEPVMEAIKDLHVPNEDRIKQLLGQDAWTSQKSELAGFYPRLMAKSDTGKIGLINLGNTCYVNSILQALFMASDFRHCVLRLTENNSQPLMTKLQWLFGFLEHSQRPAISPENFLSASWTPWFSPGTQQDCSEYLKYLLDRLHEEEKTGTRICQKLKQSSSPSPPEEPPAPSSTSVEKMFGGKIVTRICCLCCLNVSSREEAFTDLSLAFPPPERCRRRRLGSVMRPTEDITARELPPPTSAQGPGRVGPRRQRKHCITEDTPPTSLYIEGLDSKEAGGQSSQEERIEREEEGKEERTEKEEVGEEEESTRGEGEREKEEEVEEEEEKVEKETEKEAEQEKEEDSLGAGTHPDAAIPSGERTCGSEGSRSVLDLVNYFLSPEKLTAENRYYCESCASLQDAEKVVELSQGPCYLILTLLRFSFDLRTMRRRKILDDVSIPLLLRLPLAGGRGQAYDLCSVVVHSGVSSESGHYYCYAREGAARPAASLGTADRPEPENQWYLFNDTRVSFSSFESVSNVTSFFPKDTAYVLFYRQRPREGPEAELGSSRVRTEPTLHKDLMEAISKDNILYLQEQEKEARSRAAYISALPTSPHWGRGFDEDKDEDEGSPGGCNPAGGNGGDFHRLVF
In short: as §1

UniProt Q9UGI0 = biological target: T4, UniProt Q9UGI0
T4 sequence (whole entry): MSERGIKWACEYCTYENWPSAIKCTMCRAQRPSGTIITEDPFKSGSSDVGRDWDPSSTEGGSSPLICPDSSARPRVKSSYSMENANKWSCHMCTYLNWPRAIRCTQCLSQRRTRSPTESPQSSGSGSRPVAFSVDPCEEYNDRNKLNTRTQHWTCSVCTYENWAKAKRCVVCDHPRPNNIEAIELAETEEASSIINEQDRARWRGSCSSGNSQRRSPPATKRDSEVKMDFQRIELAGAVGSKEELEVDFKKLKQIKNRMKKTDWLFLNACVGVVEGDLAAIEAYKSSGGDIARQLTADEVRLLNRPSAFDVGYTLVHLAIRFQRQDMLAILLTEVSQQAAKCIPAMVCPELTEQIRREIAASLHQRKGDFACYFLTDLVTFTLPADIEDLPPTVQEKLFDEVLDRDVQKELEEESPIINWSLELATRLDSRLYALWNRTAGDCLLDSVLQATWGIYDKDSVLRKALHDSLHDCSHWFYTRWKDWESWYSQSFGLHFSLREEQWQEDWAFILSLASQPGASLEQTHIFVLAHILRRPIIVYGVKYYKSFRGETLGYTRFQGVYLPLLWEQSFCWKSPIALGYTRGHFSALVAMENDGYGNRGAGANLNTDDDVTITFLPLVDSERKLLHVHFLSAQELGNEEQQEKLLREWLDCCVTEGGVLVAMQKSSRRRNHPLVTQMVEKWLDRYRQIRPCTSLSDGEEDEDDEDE
In short: as §1

YOD1 = biological target: T5, YOD1 (UniProt Q5VVQ6)
T5 sequence (whole entry): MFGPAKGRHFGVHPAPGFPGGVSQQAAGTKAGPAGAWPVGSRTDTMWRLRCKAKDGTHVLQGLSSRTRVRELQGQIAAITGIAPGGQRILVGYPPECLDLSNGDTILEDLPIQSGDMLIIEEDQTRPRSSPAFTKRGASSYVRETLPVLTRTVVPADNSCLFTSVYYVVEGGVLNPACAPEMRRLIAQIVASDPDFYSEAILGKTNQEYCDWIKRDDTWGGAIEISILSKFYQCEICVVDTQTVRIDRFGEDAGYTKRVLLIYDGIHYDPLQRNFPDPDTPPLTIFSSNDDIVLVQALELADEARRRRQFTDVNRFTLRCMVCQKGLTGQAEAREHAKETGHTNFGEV
In short: as §1

Measured: log2 ratio of Biotin-Ahx-Ub-VS probe labelling

USP9X, sequence (Q93008 whole entry, the tested form may be a part): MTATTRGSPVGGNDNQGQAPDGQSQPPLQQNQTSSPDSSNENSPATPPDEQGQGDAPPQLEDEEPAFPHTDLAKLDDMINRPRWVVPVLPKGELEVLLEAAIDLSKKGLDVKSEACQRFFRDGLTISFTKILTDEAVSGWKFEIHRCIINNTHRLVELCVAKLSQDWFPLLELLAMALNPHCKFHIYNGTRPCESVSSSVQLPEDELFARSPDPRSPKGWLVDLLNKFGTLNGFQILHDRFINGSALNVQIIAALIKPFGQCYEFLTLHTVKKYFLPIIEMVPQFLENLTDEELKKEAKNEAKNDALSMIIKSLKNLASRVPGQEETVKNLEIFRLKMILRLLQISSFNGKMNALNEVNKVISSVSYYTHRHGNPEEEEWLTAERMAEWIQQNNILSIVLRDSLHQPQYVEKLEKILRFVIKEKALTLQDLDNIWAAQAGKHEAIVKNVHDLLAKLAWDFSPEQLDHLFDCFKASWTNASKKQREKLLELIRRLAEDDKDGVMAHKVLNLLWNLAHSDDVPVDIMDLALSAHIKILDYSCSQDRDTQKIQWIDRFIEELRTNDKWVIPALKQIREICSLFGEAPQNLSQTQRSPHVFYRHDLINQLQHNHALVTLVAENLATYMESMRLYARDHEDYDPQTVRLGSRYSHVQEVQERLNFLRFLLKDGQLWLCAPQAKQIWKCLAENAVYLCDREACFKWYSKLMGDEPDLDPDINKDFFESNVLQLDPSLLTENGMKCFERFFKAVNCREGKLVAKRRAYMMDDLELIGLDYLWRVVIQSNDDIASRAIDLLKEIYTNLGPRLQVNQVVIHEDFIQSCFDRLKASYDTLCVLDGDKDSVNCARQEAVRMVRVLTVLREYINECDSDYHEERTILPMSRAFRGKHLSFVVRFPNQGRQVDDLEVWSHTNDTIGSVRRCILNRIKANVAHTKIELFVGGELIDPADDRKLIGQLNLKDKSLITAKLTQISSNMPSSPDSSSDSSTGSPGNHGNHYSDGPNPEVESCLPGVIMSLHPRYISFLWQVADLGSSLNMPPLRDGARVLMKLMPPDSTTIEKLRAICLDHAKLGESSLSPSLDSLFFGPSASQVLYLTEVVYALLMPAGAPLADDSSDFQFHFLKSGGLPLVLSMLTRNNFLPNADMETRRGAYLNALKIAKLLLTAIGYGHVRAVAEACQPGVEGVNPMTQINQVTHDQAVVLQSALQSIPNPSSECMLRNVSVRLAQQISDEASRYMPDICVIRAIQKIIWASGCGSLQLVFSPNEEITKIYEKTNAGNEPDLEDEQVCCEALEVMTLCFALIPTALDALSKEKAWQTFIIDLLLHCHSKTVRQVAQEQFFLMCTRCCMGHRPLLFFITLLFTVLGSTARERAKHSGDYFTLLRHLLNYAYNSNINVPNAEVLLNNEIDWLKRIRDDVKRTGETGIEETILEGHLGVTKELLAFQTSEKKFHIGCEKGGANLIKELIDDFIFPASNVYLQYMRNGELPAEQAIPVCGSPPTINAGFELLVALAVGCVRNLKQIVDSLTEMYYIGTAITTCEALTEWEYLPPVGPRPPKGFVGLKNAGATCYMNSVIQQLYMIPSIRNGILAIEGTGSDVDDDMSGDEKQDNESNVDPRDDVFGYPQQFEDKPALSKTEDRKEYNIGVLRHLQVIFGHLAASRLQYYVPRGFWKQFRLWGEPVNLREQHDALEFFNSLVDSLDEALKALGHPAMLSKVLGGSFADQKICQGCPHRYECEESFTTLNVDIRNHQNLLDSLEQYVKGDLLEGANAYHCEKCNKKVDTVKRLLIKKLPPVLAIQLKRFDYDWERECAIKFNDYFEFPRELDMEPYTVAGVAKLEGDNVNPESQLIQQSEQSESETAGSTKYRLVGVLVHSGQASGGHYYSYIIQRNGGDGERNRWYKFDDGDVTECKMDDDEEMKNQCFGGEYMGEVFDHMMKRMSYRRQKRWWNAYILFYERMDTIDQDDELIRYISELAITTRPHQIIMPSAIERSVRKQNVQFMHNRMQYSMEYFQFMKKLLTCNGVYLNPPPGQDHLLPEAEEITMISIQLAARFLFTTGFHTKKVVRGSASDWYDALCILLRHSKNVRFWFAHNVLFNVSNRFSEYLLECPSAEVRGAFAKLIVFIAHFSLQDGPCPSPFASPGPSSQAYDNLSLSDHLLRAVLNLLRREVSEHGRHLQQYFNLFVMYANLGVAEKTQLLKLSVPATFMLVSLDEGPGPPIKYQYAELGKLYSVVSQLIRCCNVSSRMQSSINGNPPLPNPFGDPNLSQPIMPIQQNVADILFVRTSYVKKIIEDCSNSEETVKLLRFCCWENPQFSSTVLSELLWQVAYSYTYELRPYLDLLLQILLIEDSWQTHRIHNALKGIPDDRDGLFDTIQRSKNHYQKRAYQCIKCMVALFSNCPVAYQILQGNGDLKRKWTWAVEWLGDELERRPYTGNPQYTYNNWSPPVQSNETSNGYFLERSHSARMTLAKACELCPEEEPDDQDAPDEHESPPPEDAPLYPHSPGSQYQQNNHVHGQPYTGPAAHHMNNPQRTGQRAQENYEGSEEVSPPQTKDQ
UniProt P51784, sequence (P51784 whole entry): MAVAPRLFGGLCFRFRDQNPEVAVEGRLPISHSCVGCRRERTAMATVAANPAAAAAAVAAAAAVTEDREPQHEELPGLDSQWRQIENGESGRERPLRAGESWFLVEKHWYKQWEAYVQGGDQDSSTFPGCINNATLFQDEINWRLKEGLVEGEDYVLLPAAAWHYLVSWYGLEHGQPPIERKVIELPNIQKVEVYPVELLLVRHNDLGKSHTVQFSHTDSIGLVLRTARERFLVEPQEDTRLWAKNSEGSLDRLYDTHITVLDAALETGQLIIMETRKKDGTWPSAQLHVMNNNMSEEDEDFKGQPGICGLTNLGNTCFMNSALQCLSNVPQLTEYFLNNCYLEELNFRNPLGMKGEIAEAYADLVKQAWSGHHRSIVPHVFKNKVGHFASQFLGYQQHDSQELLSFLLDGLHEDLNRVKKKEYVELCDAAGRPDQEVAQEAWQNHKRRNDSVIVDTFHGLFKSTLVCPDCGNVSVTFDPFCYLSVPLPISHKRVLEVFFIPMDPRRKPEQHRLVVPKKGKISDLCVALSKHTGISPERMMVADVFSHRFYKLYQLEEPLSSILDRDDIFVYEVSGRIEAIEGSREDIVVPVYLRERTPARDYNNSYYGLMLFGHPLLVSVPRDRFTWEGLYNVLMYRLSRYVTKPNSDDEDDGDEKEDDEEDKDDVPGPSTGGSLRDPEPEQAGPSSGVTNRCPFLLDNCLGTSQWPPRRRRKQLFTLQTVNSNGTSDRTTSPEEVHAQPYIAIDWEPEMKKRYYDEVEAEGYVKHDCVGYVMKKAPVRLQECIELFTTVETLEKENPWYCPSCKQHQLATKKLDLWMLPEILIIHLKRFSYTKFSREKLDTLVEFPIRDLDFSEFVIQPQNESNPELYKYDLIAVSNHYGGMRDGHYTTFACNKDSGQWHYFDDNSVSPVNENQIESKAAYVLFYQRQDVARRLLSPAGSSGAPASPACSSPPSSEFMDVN
UniProt O00487, sequence (O00487 whole entry): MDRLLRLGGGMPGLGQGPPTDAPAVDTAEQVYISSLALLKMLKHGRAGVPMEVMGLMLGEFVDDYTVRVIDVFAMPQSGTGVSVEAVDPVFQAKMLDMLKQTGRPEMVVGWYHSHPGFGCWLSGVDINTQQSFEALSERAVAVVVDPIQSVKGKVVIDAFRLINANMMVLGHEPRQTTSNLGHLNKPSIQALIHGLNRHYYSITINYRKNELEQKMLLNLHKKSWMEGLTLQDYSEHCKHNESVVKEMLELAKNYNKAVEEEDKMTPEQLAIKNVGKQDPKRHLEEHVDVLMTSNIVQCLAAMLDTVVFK

CS(=O)(=O)N1CCCN(C(=O)CCl)CC1
inactive: USP9X -0.177 | UniProt O00487 0.0126 | UniProt O00507 0.0618 | UniProt P51784 -0.0587 | UniProt Q5T2D3 -0.154 | UniProt Q8TE49 -0.261 | UniProt Q9P2H5 -0.224 | UniProt Q9UGI0 -0.469 | YOD1 0.146
